Screening data as filed in PubChem.
Most compounds without a hit are left out; they make up all but 3.5% or so of the library.
GPR151 ag – human GPR151 activation. activation, % at 11.2 µM. PathHunter beta-arrestin GPR151 cells, luminescence. 650,000 tested, 1% active; in the data active = activation above about 4.9%;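 note: 0% = median of compound wells and 100% = cells with positive control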
Target sequence (Q8TDV0 whole entry, looked up): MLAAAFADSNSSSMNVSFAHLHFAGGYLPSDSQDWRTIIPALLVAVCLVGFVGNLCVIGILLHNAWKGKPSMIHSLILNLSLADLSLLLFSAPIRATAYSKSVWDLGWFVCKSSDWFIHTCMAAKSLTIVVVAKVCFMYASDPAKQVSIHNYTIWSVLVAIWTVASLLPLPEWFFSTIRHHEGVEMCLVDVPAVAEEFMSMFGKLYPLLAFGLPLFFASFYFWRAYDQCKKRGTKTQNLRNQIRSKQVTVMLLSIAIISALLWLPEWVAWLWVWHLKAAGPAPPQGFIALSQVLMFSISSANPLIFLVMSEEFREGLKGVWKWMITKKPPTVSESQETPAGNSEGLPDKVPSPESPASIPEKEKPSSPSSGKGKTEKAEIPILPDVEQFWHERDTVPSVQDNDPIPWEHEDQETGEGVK
TEAD-YAP inh – TEAD-YAP interaction inhibition; inhibition, % at 9.12 µM; HEK-TIYL cells, TEAD-Gal4/YAP UAS-luciferase luminescence; 640,000 tested, 1.4% active; in the data active = inhibition above about 32%;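 note: 0% = median of test compound wells and 100% = reference inhibitor wells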
FBW7 act – activators of human E3 ligase FBW7 | Q969H0 | AlphaScreen FBW7–phospho-cyclin E peptide binding, activator screen | normalized activity (activation), % at 26.1 µM | 650,000 tested, 0.13% active | AID 1259310; in the data active = normalized activity above about 1.9%;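 note: purified mutant Fbw7 with reduced substrate affinity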
MITF inh – inhibitors of human MITF. AlphaScreen MITF homodimerization, bead proximity signal. AID 1259374. O75030. 650,000 tested, 0.91% active. inhibition, % at 2.6 µM; in the data active = inhibition above about 50%;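 note: 0% = vehicle wells with protein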
* hit, by the source's call.

SMILES	GPR151 ag	TEAD-YAP inh	FBW7 act	MITF inh
Oc1c(I)cc(I)c2cccnc12	0.2	52.1*	-0.4	13.6
O=C(Nc1ncc(Cc2ccc(F)cc2)s1)c1ccc(Br)cc1	-0.6	37.8*	0.0	8.6
CCCC(=O)NC(c1ccc(OC)cc1)c1ccc2cccnc2c1O (centres undefined)	0.7	72.2*	-1.8	50.2
CC(NCCC(N)=O)C1COc2ccccc2O1 (centres undefined)	1.0	6.9	0.1	-1.8
COc1ccc(C(=O)NC2(C(F)(F)F)NC(=O)N(Cc3ccco3)C2=O)cc1OC (centres undefined)	-2.2	3.2	-0.1	-5.1
COc1ccc(C2(O)CSC3=C(C#N)C(c4cccc(Cl)c4)CC(=O)N32)cc1OC (centres undefined)	-0.6	-6.8	-0.1	-5.6
CCCCN1/C(=C/c2ccc3ccccc3[n+]2CC)Sc2ccccc21	4.4	92.1*	-0.9	5.3
Cc1ccc(S(=O)Cc2ccc(C(=O)N3CCN(c4ccccc4)CC3)o2)cc1 (centres undefined)	0.4	49.7*	0.1	2.5
Cc1c(C)n2c(SCC(N)=O)nnc2[nH]c1=O	-0.4	10.6	0.0	12.1
CC(=O)NCC1CCC2(CCN(Cc3ccc4c(c3)CCCN4C)CC2)O1 (centres undefined)	0.5	54.6*	0.2	7.0
COc1nn(C)cc1C(=O)N1CCCC(C(=O)N2CCN(c3cccc(Cl)c3)CC2)C1 (centres undefined)	-0.5	41.8*	-0.1	-0.1
Cc1c(Cc2ccc3c(c2)OCO3)sc(NC(=O)CCc2ccccc2)c1C(N)=O	2.2	55.6*	-0.2	-12.1
COc1cc(/C=C2\Oc3c(ccc(O)c3CN3CCCC3)C2=O)cc(OC)c1OC	1.2	32.1*	-0.2	-1.1
COc1ccc(C(=O)Nn2c(SCC(=O)NCC3CCCO3)nc3ccccc3c2=O)cc1 (centres undefined)	-0.9	83.8*	-0.1	-3.8
CC(C)c1nc2ccc(-c3cnn(-c4cccc(CN5CCOCC5)c4)c3)cc2c(=O)[nH]1	0.9	14.1	-0.3	-7.6
Cc1cc(Br)ccc1N1C(=O)/C(=C/c2ccc(Cl)cc2)C=C1c1ccccc1	0.0	-3.1	1.9*	13.3
O=C(Nc1nnc(-c2ccc(F)cc2)o1)c1cccc(C(F)(F)F)c1	1.1	69.4*	-0.1	-8.4
Cc1sc2nc(C3CCCN(C(=O)c4nccc5ccccc45)C3)[nH]c(=O)c2c1C (centres undefined)	0.8	15.8	0.1	-10.7
O=C(CCl)NCc1c(Cl)cccc1-n1cccc1	-1.3	35.2*	0.0	4.2
Cc1ccc2sc(-c3ccc(NC(=O)C(C)(C)C)cc3)nc2c1	0.1	36.9*	0.0	-4.7
CC(C)c1ccc(NC(=O)C2C3C=CC4(O3)C2C(=O)N(CCCN2CCN(C)CC2)C4C(=O)NC2CCCCC2)cc1 (centres undefined)	-0.3	-13.7	0.0	-12.7
COc1ccc(C(=O)/C=C2\C(=O)Nc3ccccc32)cc1	0.6	11.0	0.1	12.8
COc1ccc(C2=NN(S(=O)(=O)c3ccc(C)cc3)C(c3ccccc3Cl)C2)cc1OC (centres undefined)	1.6	-4.3	0.0	-1.0
CCOC(=O)CN(C)C(=O)C1CC(Cc2ccc(OC)cc2)=NO1 (centres undefined)	1.0	-4.3	-0.2	1.1
Cc1ccc(C(=O)OC2CC(C)CCC2C(C)C)cc1[N+](=O)[O-] (centres undefined)	0.4	7.8	0.0	13.5
SMILES	GPR151 ag	TEAD-YAP inh	FBW7 act	MITF inh
C/C(CC(=O)Nc1ccccc1C#N)=N\NC(=O)c1ccncc1	0.7	5.7	1.9*	8.7
Cc1cc(N2CCOCC2)nc(Nc2ccc(NC(=O)COc3ccccc3)cc2)n1	4.9	80.8*	-0.1	-9.0
CCOc1ccc2[nH]c(=O)c(CN(Cc3cccnc3)S(=O)(=O)c3ccccc3)cc2c1	0.4	40.8*	0.1	3.2
COc1cccc(C(=O)Nc2ccc(O)c(C)c2)c1	-2.3	84.0*	-0.1	6.3
CC1=NN(c2ccc(C(=O)O)cc2)C(=O)/C1=C\c1ccc([N+](=O)[O-])o1	-0.8	6.0	-0.1	71.4*
Cc1ccc(NC2OC(CO)C(O)C(O)C2O)cc1C (centres undefined)	1.5	12.2	-0.1	0.5
COc1ccc2c(c1)OC(C)CN(CCC(=O)N1CCOCC1)C2 (centres undefined)	-1.3	6.7	0.0	7.7
C=CCn1c(O)c(C(C#N)=C2N=c3ccccc3=N2)c2ccccc21	-0.3	-4.3	-0.1	-0.5
COc1ccc(CCNC(=O)c2sc3ncnc(N4CCN(c5ccccc5OC)CC4)c3c2C)cc1OC	-0.5	14.2	0.4	17.7
FC(F)(F)c1ccc(Cn2cnc3c(NC4CC4)nc(Nc4ccccc4)nc32)cc1	-0.6	35.3*	0.2	16.2
Cc1ccc(CS(=O)Cc2ccc(C(=O)N3CCN(c4ccccc4)CC3)o2)cc1 (centres undefined)	-0.8	16.7	0.7	10.8
CCOC(=O)N1C=Cc2ccccc2C1C#N (centres undefined)	-0.7	5.3	0.4	4.2
O=C(c1ccc(OC2CSC2)cc1)N1CCCC(c2ccnc3ncnn23)C1 (centres undefined)	1.6	-8.3	-0.2	9.4
Cc1ccc(NC(=O)Cn2cnc3sc(C(=O)N4CCN(c5ccccc5)CC4)c(C)c3c2=O)cc1Cl	0.2	8.4	0.0	0.0
